Potency and outcome data for seven compounds are collected here from PubChem BioAssay (Tox21).

Experiment [1] in a line: A CellTox Green Cytotoxicity Assay to monitor cytotoxicity in HEK293 cells - 32 hour (AID 1224881). Also: nearly all actives have a fitted effect of over 40% in size. Also: potency is read from the fitted curve at half-maximal effect. In outline: (§1)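 Seeding of HEK293 cells together with cytotoxicity dye preceded a 5 h incubation at 37 C/5% CO2. Test compounds in DMSO were then added and fluorescence monitored across 40 h.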
A short description of experiment [2]: A CellTox Green Cytotoxicity Assay to monitor cytotoxicity in HepG2 cells - 0 hour (AID 1224882). Also: nearly all actives have a fitted effect of over 35% in size. In outline:
(§2)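 Nonlytic assay: viable cells exclude the dye, so fluorescence scales with cell death. HepG2 at 600 cells/well, compounds added after 5 h, signal read across 40 h.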

Experiment [3] can be described thus: A CellTox Green Cytotoxicity Assay to monitor cytotoxicity in HepG2 cells - 32 hour (AID 1224883). Also: nearly all actives have a fitted effect of over 50% in size. Also: potency is read from the fitted curve at half-maximal effect. In outline:
as §2

Experiment [4] in a line: A CellTox Green Cytotoxicity Assay to monitor cytotoxicity in HEK293 cells - 8 hour (AID 1224884). Also: nearly all actives have a fitted effect of over 35% in size. The essentials: as §1
Experiment [5] is described as follows: qHTS RealTime-Glo MT Cell Viability Assay in HepG2 cells - 16 hour (AID 1224885). Also: nearly all actives have a fitted effect of over 50% in size. The essentials:
(§3)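 Viability was tracked continuously by NanoLuc luminescence from prosubstrate reduced by living HepG2 cells, at successive time points over 40 h of compound exposure. Cells with reagent were preincubated 5 h at 37 °C before compound addition.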

Experiment [6] in a line: qHTS RealTime-Glo MT Cell Viability Assay in HEK293 cells - 24 hour (AID 1224886). Also: top concentration of the series differs between compounds; nearly all actives have a fitted effect of over 50% in size. In outline: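 Viability tracked continuously by luminescence as live cells reduce a prosubstrate for NanoLuc; HEK293 cells preincubated 5 h, compound-treated at 37 C, and read at 0, 8, 16, 24, 32 and 40 h.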
Experiment [7] is described as follows: qHTS RealTime-Glo MT Cell Viability Assay in HEK293 cells - 8 hour (AID 1224887). Also: top concentration of the series differs between compounds; nearly all actives have a fitted effect of over 50% in size. In outline: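 Tox21 screen in HEK293 using RealTime-Glo MT chemistry, with cells and reagent co-dispensed. Luminescence proportional to viable cell number was captured at intervals during 40 h compound exposure at 37 C.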
Experiment [8] is described as follows: A CellTox Green Cytotoxicity Assay to monitor cytotoxicity in HEK293 cells - 16 hour (AID 1224888). Also: nearly all actives have a fitted effect of over 35% in size. The essentials: as §1
Experiment [9] in a line: qHTS RealTime-Glo MT Cell Viability Assay in HepG2 cells - 0 hour (AID 1224889). Also: nearly all actives have a fitted effect of over 50% in size. The essentials:
as §3

A short description of experiment [10]: qHTS assay to identify small molecule antagonists of the estrogen receptor alpha (ER-alpha) signaling pathway using the BG1 cell line in the presence of 0.1 nM 17-beta-estradiol - cell viability counter screen (AID 1259241). Also: nearly all actives have a fitted effect of over 40% in size. Also: potency is read from the fitted curve at half-maximal effect. The essentials: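 VM7Luc4E2, 4,000 cells/well, phenol red-free medium + 10% charcoal-stripped FBS; 24 hr plating; cpd + 0.1 nM E2 final, 22 hr 37C/5% CO2; CellTiter-Fluor 30 min, fluorescence.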

A short description of experiment [11]: qHTS assay to identify small molecule antagonists of the androgen receptor (AR) signaling pathway using the MDA cell line in the presence of 0.5 nM R1881 - cell viability counter screen (AID 1259242). Also: nearly all actives have a fitted effect of over 45% in size. The essentials:
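R1881 at 0.5 nM final stimulated MDA-kb2 cells during 16 hr compound treatment at 37C. Cytotoxicity read: CellTiter-Fluor fluorescence after 30 min.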

In experiment [12] the target is Estrogen receptor (Homo sapiens) (UniProt P03372). In words: qHTS assay to identify small molecule antagonists of the estrogen receptor alpha (ER-alpha) signaling pathway using the BG1 cell line in the presence of 0.1 nM 17-beta-estradiol (AID 1259244). Also: nearly all actives have a fitted effect of over 50% in size. In outline:
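VM7Luc4E2; 4xERE-luciferase; 0.1 nM E2 final; 22 h co-incubation, 37C; ONE-Glo luminescence after 30 min at room temperature.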

Experiment [13] in a line: qHTS assay to identify small molecule HDAC inhibitors (AID 1259364).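 Also: wild-type HCT-116 cells with endogenous class I/II HDAC activity; top concentration of the series differs between compounds; nearly all actives have a fitted effect of over 45% in size.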 The essentials:
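Relative class I and II HDAC activity is taken from the luminogenic signal in HCT-116 cells, with compound exposure 2 hr and reagent development 30 min at room temperature.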

A short description of experiment [14]: qHTS assay to identify small molecule HDAC inhibitors - cell viability counter screen (AID 1259365). The essentials: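 Luminescence from CellTiter-Glo, developed 30min at room temperature, reports viability of wild-type HCT-116 cells treated 2hr with compounds at 37 C and 5% CO2 after overnight plating.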
A short description of experiment [15]: qHTS assay to identify small molecule agonists of the sonic hedgehog signaling (Shh) pathway - cell viability counter screen (AID 1259366). Also: nearly all actives have a fitted effect of over 50% in size. Also: potency is read from the fitted curve at half-maximal effect. The essentials:
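Cytotoxicity counter screen run in the same wells as the Shh reporter assay. NIH/3T3 cells carrying a Gli1 response element–driven luciferase were treated with DMSO-dissolved compounds for 24hr, and live-cell protease activity was measured with CellTiter-Fluor.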

Experiment [16] can be described thus: qHTS assay to identify small molecule antagonists of the sonic hedgehog signaling (Shh) pathway - cell viability counter screen (AID 1259367). Also: nearly all actives have a fitted effect of over 55% in size. Also: potency is read from the fitted curve at half-maximal effect. The essentials: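 Cells: 3T3 Gli1-Luc, 2,000/well, 4 hr pre-incubation. Compounds in DMSO, then conditioned medium. Incubation 24 hr, 37C, 5% CO2. CellTiter-Fluor at 23 hr, 1 hr, fluorescence.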
The nature of experiment [17]: qHTS assay to identify small molecule agonists of the sonic hedgehog signaling (Shh) pathway (AID 1259368; calls by dose curve;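 also: NIH/3T3-derived 3T3Gli1-Luc cells carrying a stable Gli1-driven firefly luciferase reporter; series mostly up to about 92 µM; nearly all actives have a fitted effect of over 15% in size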). The essentials:
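Mouse fibroblast (NIH/3T3) reporter cells with stably integrated Gli1-Luc were treated 24 hr with compound; firefly luciferase luminescence served as the read-out.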

Experiment [18] in a line: A CellTox Green Cytotoxicity Assay to monitor cytotoxicity in HepG2 cells - 8 hour (AID 1224890). Also: nearly all actives have a fitted effect of over 45% in size. Also: potency is read from the fitted curve at half-maximal effect. In outline:
as §2

The target of experiment [19] is Androgen receptor (Homo sapiens) (UniProt P10275). In words: qHTS assay to identify small molecule antagonists of the androgen receptor (AR) signaling pathway using the MDA cell line in the presence of 0.5 nM R1881 (AID 1259243). Also: nearly all actives have a fitted effect of over 50% in size. Also: potency is read from the fitted curve at half-maximal effect. The essentials:
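We exposed MDA-kb2 cells to compounds under 0.5 nM R1881 stimulation for 16 hr at 37C and quantified MMTV-driven luciferase by luminescence.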

Values without a mark were called inactive. Inconclusive results are not listed. Calls of active or inactive are those of the source. Unless noted, calls follow the shape of the dose curve; as a rule, active = well fitted curve in the direction sought with a large enough effect in the repeat runs; inconclusive = weak or mixed curves; inactive = no such curve, though single readings can be large; an effect the other way counts as inactive or inconclusive.

Estrogen receptor (Homo sapiens), sequence (P03372 whole entry, looked up): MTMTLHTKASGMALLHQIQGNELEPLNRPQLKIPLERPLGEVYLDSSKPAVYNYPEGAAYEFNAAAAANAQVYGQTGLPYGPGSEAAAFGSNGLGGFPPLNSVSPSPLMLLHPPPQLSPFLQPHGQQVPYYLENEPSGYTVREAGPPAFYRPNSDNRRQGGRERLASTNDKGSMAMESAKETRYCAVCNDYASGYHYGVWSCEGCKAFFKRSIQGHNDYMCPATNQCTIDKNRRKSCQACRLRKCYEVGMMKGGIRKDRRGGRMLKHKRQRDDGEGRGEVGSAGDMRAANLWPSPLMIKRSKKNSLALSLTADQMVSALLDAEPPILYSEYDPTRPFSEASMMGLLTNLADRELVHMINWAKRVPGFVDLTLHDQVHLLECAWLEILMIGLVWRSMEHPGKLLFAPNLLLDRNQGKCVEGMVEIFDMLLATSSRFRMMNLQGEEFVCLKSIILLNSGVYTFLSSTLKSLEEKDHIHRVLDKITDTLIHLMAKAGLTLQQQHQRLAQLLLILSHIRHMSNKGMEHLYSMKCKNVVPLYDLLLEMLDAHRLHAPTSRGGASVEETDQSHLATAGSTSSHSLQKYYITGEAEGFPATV
Androgen receptor (Homo sapiens), sequence (P10275 whole entry, looked up): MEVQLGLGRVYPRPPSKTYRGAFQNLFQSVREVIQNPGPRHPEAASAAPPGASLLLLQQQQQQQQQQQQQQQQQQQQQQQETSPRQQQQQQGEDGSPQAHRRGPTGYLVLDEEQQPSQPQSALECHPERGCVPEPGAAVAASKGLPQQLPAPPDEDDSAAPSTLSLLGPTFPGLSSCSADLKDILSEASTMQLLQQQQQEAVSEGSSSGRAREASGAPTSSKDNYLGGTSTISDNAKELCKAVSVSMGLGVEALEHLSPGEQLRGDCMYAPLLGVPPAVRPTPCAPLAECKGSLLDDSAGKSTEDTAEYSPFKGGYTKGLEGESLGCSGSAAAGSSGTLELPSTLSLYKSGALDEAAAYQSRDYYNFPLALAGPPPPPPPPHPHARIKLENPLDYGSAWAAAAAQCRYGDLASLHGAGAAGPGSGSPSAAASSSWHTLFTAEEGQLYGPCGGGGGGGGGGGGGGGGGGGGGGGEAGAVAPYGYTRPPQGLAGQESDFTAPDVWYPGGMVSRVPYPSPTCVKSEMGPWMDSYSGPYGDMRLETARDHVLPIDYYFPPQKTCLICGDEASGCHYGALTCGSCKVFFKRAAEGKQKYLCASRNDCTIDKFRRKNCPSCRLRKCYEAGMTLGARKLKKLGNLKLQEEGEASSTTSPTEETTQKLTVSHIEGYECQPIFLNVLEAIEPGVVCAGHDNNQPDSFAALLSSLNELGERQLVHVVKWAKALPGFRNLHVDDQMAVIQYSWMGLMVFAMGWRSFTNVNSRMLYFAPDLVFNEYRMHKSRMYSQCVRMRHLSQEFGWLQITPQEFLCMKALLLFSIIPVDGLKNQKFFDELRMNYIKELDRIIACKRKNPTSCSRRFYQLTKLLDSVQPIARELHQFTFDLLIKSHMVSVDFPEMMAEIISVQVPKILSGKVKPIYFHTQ

For `C=CC1CC2C=CC1C2` (stereo not drawn), the Potency result in [1], in experiment [2], in [3], in experiment [4], in [5] and in experiment [6] was “inactive” each time. The Potency entry in experiment [7], in [8], in experiment [9], in experiment [10], in experiment [11] and in experiment [12] was “inactive” each time. Moreover, the Potency entry in experiment [13], in experiment [14], in experiment [15] and in experiment [16] was “inactive” in each case. Moreover, the call in experiment [17] was inactive.
In the case of `C[Si](C)(CCCN)O[Si](C)(C)CCCN`, the Potency result in experiment [1], in [2], in [3], in [4], in experiment [5] and in experiment [6] was “inactive” each time. Besides, the Potency entry in experiment [7], in experiment [9], in experiment [18], in [10], in experiment [11] and in experiment [12] was “inactive” each time. Moreover, the Potency result in experiment [13], in [14], in experiment [15] and in experiment [16] was “inactive” each time. Moreover, the compound was classed as inactive in experiment [17].
Turning to `OCCNCc1ccccc1`, the Potency entry in experiment [1], in experiment [2], in [3], in experiment [4], in experiment [5] and in experiment [6] was “inactive” each time. Further, the Potency result in experiment [7], in [9], in [18], in [10], in experiment [11] and in experiment [19] was “inactive” each time. For the same compound, the Potency result in experiment [12], in [13], in experiment [14], in experiment [15] and in experiment [16] was “inactive” throughout. Further, the call in experiment [17] was inactive.
With `COC(=O)c1ccc(I)cc1S(=O)(=O)NC(=O)Nc1nc(C)nc(OC)n1`, the Potency entry in experiment [1], in experiment [2], in [3], in experiment [4], in [5] and in [6] was “inactive” each time. In addition, the Potency entry in experiment [7], in experiment [9], in experiment [18], in experiment [10], in experiment [11] and in [13] was “inactive” each time. Moreover, the Potency result in experiment [14], in experiment [15] and in experiment [16] was “inactive” each time. Besides, in experiment [17], the outcome was inactive.
For `Cc1cccc(Nc2ccccc2)c1`, the Potency in experiment [1] was 34.7 µM (active); in [3] it was 38.9 µM (active); in experiment [18], 49 µM (active); in [19], 24.3 µM (active). In addition, the Potency result in [2], in experiment [4], in experiment [5], in experiment [6], in experiment [8] and in experiment [9] was “inactive” throughout. Besides, the Potency entry in experiment [10], in experiment [11], in experiment [13], in experiment [14], in experiment [15] and in experiment [16] was “inactive” throughout. Moreover, in [17], the result was inactive.
Turning to `CCOc1ccc(N=Nc2ccc(/C=C/c3ccc(N=Nc4ccc(OCC)cc4)cc3S(=O)(=O)O)c(S(=O)(=O)O)c2)cc1`, the Potency entry in [1], in experiment [2], in experiment [3], in experiment [4], in experiment [5] and in experiment [6] was “inactive” each time. Besides, the Potency entry in experiment [7], in [8], in [9], in experiment [18], in experiment [13] and in experiment [14] was “inactive” throughout. In addition, the Potency in [10] was 24 µM (active); in experiment [15], 30.2 µM (active); in experiment [16], 21.4 µM (active). Moreover, the outcome in experiment [17] was inactive.
As for `COCCCN1CCC(NC(=O)c2cc(Cl)c(N)c3c2OCC3)CC1`, the Potency entry in [1], in experiment [2], in [3], in [4], in experiment [5] and in experiment [6] was “inactive” each time. Also, the Potency entry in experiment [7], in [8], in experiment [9], in [18], in [10] and in [11] was “inactive” each time. Moreover, the Potency result in experiment [13], in experiment [14], in experiment [15] and in experiment [16] was “inactive” in each case. In addition, in [17], the result was inactive.
